# ChEMBL document CHEMBL3988442, “University of Dundee, Small-Polar-MMV Screening Library” (2021)
# Target: T1, Aspartate--tRNA(Asp/Asn) ligase (Mycobacterium tuberculosis (strain ATCC 25618 / H37Rv)) (UniProt P9WFW3)
# T1 sequence (whole entry): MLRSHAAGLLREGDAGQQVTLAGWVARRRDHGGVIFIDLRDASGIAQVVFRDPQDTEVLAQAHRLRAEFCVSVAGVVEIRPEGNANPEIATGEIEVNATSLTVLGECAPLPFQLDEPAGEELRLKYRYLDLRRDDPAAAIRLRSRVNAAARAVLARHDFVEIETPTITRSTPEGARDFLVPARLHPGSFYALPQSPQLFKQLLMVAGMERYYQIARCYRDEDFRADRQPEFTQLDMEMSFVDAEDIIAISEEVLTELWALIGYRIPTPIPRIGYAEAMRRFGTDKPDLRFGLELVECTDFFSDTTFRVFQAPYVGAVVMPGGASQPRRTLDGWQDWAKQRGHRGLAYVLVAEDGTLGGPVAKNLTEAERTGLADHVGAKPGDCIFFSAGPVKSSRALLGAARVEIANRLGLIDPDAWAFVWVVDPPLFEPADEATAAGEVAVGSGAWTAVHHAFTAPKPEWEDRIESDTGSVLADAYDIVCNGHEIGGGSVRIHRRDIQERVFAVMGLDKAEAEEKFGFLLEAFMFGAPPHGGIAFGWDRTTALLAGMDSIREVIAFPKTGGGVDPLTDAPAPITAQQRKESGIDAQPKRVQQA
# Assay: Assay for Asp RNA synthetase-1 from Mycobacterium tuberculosis
# Type: functional
# Set-up: scale not given: in the data most compounds retested in dose-response had high values
# Conditions: 30 µM
row,SMILES,Percent Effect [%]
1,CN(C)C(=O)c1cnc2n1CCN(Cc1ccccc1)C2,0.632
2,CS(=O)(=O)NC[C@]12COC[C@H]1CN(C(=O)Cc1ccccc1F)C2,6.16
3,O=C(NCCCn1cncn1)NCC(c1ccco1)N1CCCCC1 (stereo not given),7.12
4,Fc1ccc(OCc2noc(CN3CCc4cncnc4C3)n2)cc1,-0.7
5,Cc1nn(CC(=O)N2CCN(c3ccccc3F)CC2)c(C)c1Cl,8.8
6,COCc1nc(CNC2CCSCC2)no1,-4
7,CCCNC(=O)NC(=O)CN(CC(C)O)c1ccccc1 (stereo not given),1.53
8,Cn1cc2c(n1)C(CNC(=O)Cc1ccsc1)OCC2 (stereo not given),-0.539
9,N#CCSCCCN1CCN(C(=O)c2ccc(Cl)cc2)CC1,0.593
10,CSc1ccccc1CN1CCCn2nc(CNC(=O)N(C)C)cc2C1,2.53
11,CC(O)CNC(=O)NCc1ccc(N2CCNC(=O)C2)cc1 (stereo not given),2.09
12,CC(C)Oc1ccc(CNC(=O)CC(F)(F)F)cc1F,-4.64
13,CCN1CCN(C2CCN(Cc3noc(C)n3)CC2)C1=O,-5.45
14,CCNC(c1cccnc1)c1cc(C)cc(C)c1 (stereo not given),-2.55
15,Cc1n[nH]c(C2CN(C(=O)CCc3ccsc3)CCO2)n1 (stereo not given),3.08
16,COCC1CN(C(=O)c2ccoc2C)Cc2nccn2C1 (stereo not given),4.54
17,Cc1cnn(CC2CN(CC(=O)N3CCc4ccccc43)CCO2)c1 (stereo not given),-4.75
18,CCc1nc(CN(C)C2CCN(CCn3cc(C#N)cn3)C2)no1 (stereo not given),9.06
19,Cc1nn2cccnc2c1C(=O)N1CCCC(Nc2ccccc2)C1 (stereo not given),1.98
20,CC1=Nc2c(c(=O)[nH]n2C(C)C)C(c2ccc(F)c(F)c2)S1 (stereo not given),1.86

row,SMILES,Percent Effect [%]
1,CCC(C)(NCC(=O)N(c1ccccc1)C(C)C)c1nc(C)cs1 (stereo not given),1.2
2,CCN1CCC(CNC(=O)NCc2cc(-c3ccc(C)cc3)no2)C1 (stereo not given),2.27
3,Cc1nc(C)n(CC2CCCN2CCc2cccs2)n1 (stereo not given),-0.678
4,COCCCNC(=O)NCc1ccc(C)cc1,-3.8
5,COCC(=O)N1CCCC1c1ccnc(Nc2cnccn2)n1 (stereo not given),0.0744
6,CN(C)c1ccc(C(=O)N2CCN(C(=O)N3CCCCC3)CC2)nn1,-3.34
7,Cc1ccc(NC2CCN(C(=O)Cc3cccc(F)c3)CC2)nn1,14.3
8,CN(Cc1ccc(OC(F)F)cc1)C(=O)CS(=O)(=O)c1ccc(Cl)cc1,0.524
9,CC(NC(=O)NCCCN(C)S(C)(=O)=O)c1ccncc1 (stereo not given),-2.98
10,CC1CCN(C(=O)CN(Cc2ccco2)C2CC2)CC1,0.548
11,COc1ccccc1NC(=O)NCC(O)(c1ccccc1)C1CC1 (stereo not given),-6.53
12,CCC(=O)NCCc1cc(N2CCN(C(C)=O)CC2)nc(C2CC2)n1,-0.432
13,Cc1cnn(CC2CCCN2C(=O)c2cccc(-n3cnnn3)c2)c1 (stereo not given),-7.68
14,COc1ccc(CN2CCC3(CC2)CCN(c2ncccn2)CC3)cc1,2.89
15,O=C(NCCC(=O)N1CCCC1)c1nn(-c2ccccc2F)cc1O,-3.29
16,O=C(C1CCCC1)N1CCC2(CC1)COCCN2CC1CC1,-3.37
17,O=C(c1ccc(C2CCCO2)s1)N1CCS(=O)(=O)CC1 (stereo not given),3.74
18,CN(C)S(=O)(=O)N1CCC(Oc2ccccn2)CC1,3.02
19,COc1ccc(C(=O)NCCCn2ccnc2)c(OC)n1,-1.77
20,Cc1c[nH]nc1C1CCN(S(=O)(=O)N(C)C)CC1,2.31
